Results taken from PubChem BioAssay (Tox21).
Inconclusive results are not listed. Where a call stands in place of a potency, no number is given. Activity calls are given as the source filed them. Calls follow the shape of the full dose curve.

target: D(2) dopamine receptor (Homo sapiens) (UniProt P14416); experiment: Dopamine D2 receptor (DRD2) small molecule agonists, cell-based qHTS assay (AID 1963594); conditions: HEK293-DRD2 cAMP HTRF, agonist mode, 30 min; series mostly up to 92.4 µM; also: nearly all actives have a fitted effect of over 35% in size
Source text: National Center for Advancing Translational Sciences [NCATS]
Division of Preclinical Innovation [DPI]
U.S. Environmental Protection Agency [EPA]
National Institutes of Environmental Health Sciences [NIEHS]
National Toxicology Program [NTP]
U.S. Food and Drug Administration [FDA]
DRD2 is the D2 subtype of the dopamine receptor, which is coupled to Gi subtype of G protein-coupled receptor. This G protein-coupled receptor inhibits adenylyl cyclase activity. The DRD2-HEK293 cell line stably expressing D2 dopamine receptor can be used for screening agonists and antagonists of interactions between D2 and its ligands. The Hek293-DRD2 cAMP assay is based on HTRF technology. It measures changes of cAMP accumulation in response to Gi coupled GPCR activation or inhibition.
Tox21 Assay Protocol Summary:
DRD2-Hek293 cells were dispensed at 600 cells/3uL/well in 1536-well white plates using a Multidrop Dispenser. After the assay plates were incubated at a 37 C/5% CO2 incubator for 24 h, 1 uL of Ro20-1724 at final concentration of 0.1 mM was transferred to the assay plate by a Flying Reagent Dispenser. Following Ro20-1724 addition, 23 nL of compound dissolved in DMSO, positive controls or DMSO only was added to the assay plates via Wako pintool station. The assay plates were incubated at room temperature for 10 min. Next, 1 uL of NKH477 at 200nM was added into the plates. After the assay plates were incubated at room temperature for an additional 30 min, 2.5 ul/well of cAMP-d2 and 2.5 ul/well of anti-cAMP-cryptate were added respectively into the assay plates using a Flying Reagent Dispenser. The plates were incubated at room temperature for 1 h. The fluorescence intensity in the plates was measured at 340 nm excitation and 665 & 620 nm emission by an Envision plate reader.

Chain of D(2) dopamine receptor (Homo sapiens) (P14416 whole entry, looked up): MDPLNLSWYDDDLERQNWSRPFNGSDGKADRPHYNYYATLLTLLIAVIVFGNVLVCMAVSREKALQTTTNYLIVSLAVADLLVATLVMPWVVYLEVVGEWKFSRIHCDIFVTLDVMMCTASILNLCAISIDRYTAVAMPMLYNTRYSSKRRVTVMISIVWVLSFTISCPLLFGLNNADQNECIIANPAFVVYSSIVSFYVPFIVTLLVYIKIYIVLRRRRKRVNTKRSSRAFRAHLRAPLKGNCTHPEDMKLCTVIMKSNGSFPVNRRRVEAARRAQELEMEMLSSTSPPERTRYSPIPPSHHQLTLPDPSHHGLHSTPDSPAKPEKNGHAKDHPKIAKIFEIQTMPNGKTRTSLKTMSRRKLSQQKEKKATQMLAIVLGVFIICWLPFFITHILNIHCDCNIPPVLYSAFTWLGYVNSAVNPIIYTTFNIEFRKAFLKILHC

Compound | Potency
NC(=O)CC[C@@H]1NC(=O)[C@H](Cc2ccccc2)NC(=O)[C@H](Cc2ccc(O)cc2)NC(=O)CCSSC[C@@H](C(=O)N2CCC[C@H]2C(=O)N[C@@H](CCCN=C(N)N)C(=O)NCC(N)=O)NC(=O)[C@H](CC(N)=O)NC1=O | inactive
C[n+]1ccccc1/C=N/O | inactive
Cc1cccc([N+](=O)[O-])c1C(=O)O | inactive
CCCC(C)c1ccccc1O (stereo not given) | inactive
Nc1ccnc(=O)[nH]1 | inactive
CC(C)=CCC[C@@](C)(O)[C@H]1CC=C(C)CC1 | inactive
O=S(=O)(O)c1ccc(O)c2ncccc12 | inactive
CCCCC/C=C/CC1CC(=O)OC1=O (stereo not given) | inactive
COc1c(C)c2c(c(O)c1C/C=C(\C)CCC(=O)O)C(=O)OC2 | inactive
CCCCNc1c(C(=O)OCC)c(C)nc2c1cnn2CC | inactive
CC(C)(C)NSc1nc2ccccc2s1 | inactive
CCC=CC#N | inactive
COC(=O)[C@@H]1[C@H]2C[C@H]3c4[nH]c5ccccc5c4CCN3C[C@@H]2CC[C@@H]1O | inactive
O=c1c(O)c(O)c1=O | inactive
CC[N+](CC)(CC)Cc1ccccc1 | inactive
O=C(OCc1ccccc1)C(=O)OCc1ccccc1 | inactive
CCO[Si](CC)(OCC)OCC | inactive
C[C@H]1C[C@H]2[C@@H]3CCC4=CC(=O)C=C[C@]4(C)[C@H]3C(=O)C[C@]2(C)[C@@]1(O)C(=O)CO | inactive
COCCOCC(OC)OC | inactive
CC(COC(C)(C)C)OCCCO (stereo not given) | inactive

Compound | Potency
CC(=O)[C@H]1CC[C@H]2[C@@H]3C=CC4=CC(=O)CC[C@@]4(C)[C@@H]3CC[C@]12C | inactive
CC1=C(/C=C/C(C)=C/C=C/C(C)=C\C(=O)O)C(C)(C)CCC1 | inactive
CCCCOCCOC(=O)COc1cc(Cl)c(Cl)cc1Cl | inactive
ClC1=C(Cl)C1(Cl)Cl | inactive
Nc1cc(Cl)c(O)c(Cl)c1 | inactive
Cc1cc(C)n(CO)n1 | inactive
Nc1cc(S(=O)(=O)O)ccc1O | inactive
C=C1C[C@@]23CC[C@H]4[C@@](C)(CCC[C@@]4(C)C(=O)O[C@@H]4O[C@H](CO)[C@@H](O)[C@H](O)[C@H]4O)[C@@H]2CC[C@]1(O[C@@H]1O[C@H](CO)[C@@H](O)[C@H](O[C@@H]2O[C@H](CO)[C@@H](O)[C@H](O)[C@H]2O)[C@H]1O[C@@H]1O[C@H](CO)[C@@H](O)[C@H](O)[C@H]1O)C3 | inactive
O=C(O)c1ccncc1 | inactive
Cc1occc(=O)c1OC(=O)C(C)C | inactive
CCOC(=O)OCC/C(SC(=O)OCC)=C(\C)N(C=O)Cc1cnc(C)nc1N | inactive
O=C(O)Cc1csc(-c2ccc(Cl)cc2)n1 | inactive
Nc1cc([N+](=O)[O-])cc(Cl)c1O | inactive
C[N+]1(C)CCCC(OC(=O)C(O)(c2ccccc2)c2ccccc2)C1 (stereo not given) | inactive
CCOC(=O)COC(=O)c1ccccc1C(=O)OCC | inactive
CC1=CC[C@H](C(C)C)C=C1 | inactive
CC(C)Cc1nccs1 | inactive
Oc1cccc(O)c1O | inactive
Cc1[nH]c(=O)c(C#N)cc1-c1ccc2nccn2c1 | inactive
CCCCOCC | inactive
